Test results from PubChem BioAssay AID1347426 (Functional Genomics Laboratory (NCATS/FGL), 2020).
The whole screen tested about 31,000 sequences, of which about 1,400 (4.5%) were called active.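 Rule for the calls: active = median seed-adjusted z-score above 1 or below -1; inactive = the rest.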 The sample as a whole holds a higher share of actives than the screen did.

Assay: Novel Modifiers of Survival Motor Neuron (SMN) Protein: Gene Identification via Genome-wide siRNA Screen;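 note: luminescence tracks full-length SMN protein made from the SMN2 reporter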
Settings: HEK293T SMN2-luciferase reporter, siRNA knockdown, 72 h; actives lie on both sides
Procedure, shortened: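 Genome-wide siRNA screen (10418 genes, 3 siRNAs each, 1 pmol per well) by reverse transfection in HEK293T cells stably carrying an SMN2-luciferase reporter; luminescence after 72 hours, normalized to negative-control siRNA, log10-transformed, MAD-scored.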

Sequence | median seed-adjusted z-score
CCCUGUUAUGUCAAGCUUATT against SYNPR | 0.257 (inactive)
GGACAACAACUGAAAUGUATT against ZIM3 | -0.02 (inactive)
GAACACUCUAUGUCUAAUATT against MYNN | 0.0702 (inactive)
GCAUAGGAUUCAUUGAGUUTT against NME1 | 0.188 (inactive)
GAUACGCUAUGAACUCUCATT against RCE1 | -1.19 (active)
CUAUUGUAAAAGUAUGGAATT against ARL6IP2 | 0.274 (inactive)
GCGCAUCUAUGAUGACGAUTT against UBA1 | 1.34 (active)
GUAUAUCAGUUCCAGUUUATT against RANBP3 | -0.211 (inactive)
GAACAACCUGGAGAAAUAUTT against ENDOG | -0.336 (inactive)
CCACACUGGUGAUAGACCATT against ZNF384 | -0.132 (inactive)
GAACUCAUCAAAAUGCACATT against KLF15 | -0.45 (inactive)
GCAUGAUCGGGAGGGUUUATT against PPID | -0.206 (inactive)
GCUUUACCACCGUACGAAATT against MST4 | 0.343 (inactive)
CUCCCUCGGUUAUAAAGAUTT against SLC4A5 | 1.3 (active)
GACUGACGAUGACACGGAATT against KPNA6 | -1.54 (active)
UCAGUAUCUUGGUCCUGUATT against CALCB | 0 (inactive)
UCGUGGAGGUGAUCUAUUATT against RAB6C | -1.08 (active)
CAACGAUAGCUUAUCCCAATT against LPGAT1 | 0.625 (inactive)
GAGUUUCGCCUGCUACAGATT against CELSR3 | 0 (inactive)
CUUUGACAGUGUUCGUGAATT against SGOL2 | 0.114 (inactive)
ACAAUACCCUCAGACUGAATT against NMUR1 | -0.265 (inactive)
CAACUGUUCCAACAACAAUTT against HAVCR1 | -0.306 (inactive)

Sequence | median seed-adjusted z-score
GAAAUGACCUUAUUAGUCATT against RYK | -0.446 (inactive)
GCUGAUGACUGUCGUUAUATT against TBX3 | 0 (inactive)
GGAUGUUUUUCGAAGGAUATT against RHEB | -0.387 (inactive)
GAGUGAGAGCUGUAGAAAATT against CREB3 | 0.0509 (inactive)
CAUGAAUCCUUUACAGCAATT against RALB | -0.534 (inactive)
GAAGAUUGCUAAUGACAAUTT against GOT1 | 0.0103 (inactive)
GCUUUGCUCUGUACCCUGATT against CTSK | 0.0972 (inactive)
AGAUGUACAACGACCCAAATT against AGBL4 | 0.487 (inactive)
AGCUACUAGUGGAGCAGAATT against BAT1 | -1.49 (active)
GAAAUACCCUCACAUGUUATT against LSM2 | -1.48 (active)
ACAUUGUGGUAGCCUUGUATT against LYN | -0.178 (inactive)
CCUACGUUACUUUCCCUCATT against FOXD4L6 | -0.137 (inactive)
GGGAGACGGUAGAAUCAGATT against ATP13A4 | -1.09 (active)
CCAACGACGUGGUGCAGAATT against CLDN14 | -0.456 (inactive)
GAAUUAUGCUACUCGAGAATT against EIF3A | -0.689 (inactive)
GGAUGCACUUUGUCCGAAATT against SPATA5 | -1.04 (active)
CCUUAGUUCUUCCUCGGAATT against PARP12 | -0.287 (inactive)
GAGCUGAACUUGUCAUUCUTT against RANGAP1 | -0.0379 (inactive)
CUAUCCAACUCAAACGAUUTT against USP9Y | 0.012 (inactive)
CGAUGUCUAGAGAACAGCATT against LAMB1 | 1.07 (active)
GCUGUAACCUCUUCAUCUATT against BRUNOL6 | -0.542 (inactive)
GCAGCUCUGAGAACGGCAATT against ARHGEF1 | -0.0658 (inactive)

Sequence | median seed-adjusted z-score
GCAUCAACGCGGGAUUCCATT against TFAP4 | -0.0515 (inactive)
GAACUGACAAGCUUAGUAATT against SAP18 | 2.14 (active)
CCAAUUCUACAAAAGCAAATT against SRD5A3 | -0.165 (inactive)
GGAGACUAGUGGUGGGAUATT against CCL16 | -0.308 (inactive)
GAAACUGGACAGUAAGAAATT against HDAC4 | -0.0988 (inactive)
CAAUCCAGGUGAUCGCAAATT against TPMT | 0.19 (inactive)
GGCUGUGCAUAAACGAGAATT against GTF2E1 | 1.76 (active)
CUCUGUGAAUUUGAAAUCATT against SNED1 | 0.148 (inactive)
GGAAAGCUCUUCGUCUGGATT against IFIT5 | 0 (inactive)
AGAUGUACAUCCUCGUGCATT against ELFN2 | -0.0888 (inactive)
UCACAGACGAGGCAUUUAATT against FTCD | -0.27 (inactive)
AGGUUUCAGUGGUUUGGAUTT against COL1A1 | 0 (inactive)
GCAUCUACGAGUUCAUCAUTT against FOXG1 | 0.749 (inactive)
CCUGAUUUCUUGUGAUACATT against DNAJC24 | -0.0166 (inactive)
GGAUGGACUUUAUCCAGCATT against TM7SF4 | 0.0246 (inactive)
GGAACUCUAUGGUCAUCUATT against SSTR1 | 0.285 (inactive)
CCAGAGUCCUGUUCGAUUUTT against USP30 | -0.646 (inactive)
GGCCUACAGCUGGAAGGAATT against CHRM1 | 1.1 (active)
GCAAUGCCCUUUUCACCGATT against SERPINA5 | -1.01 (active)
GACUUGUGAUACAAGCGUATT against RAD23B | 0.639 (inactive)
AAACUUGCCUGAGUACAAATT against KCNH3 | -0.509 (inactive)
GGACCCAAGUCUUGCUGCATT against CARD18 | 0.568 (inactive)

Sequence | median seed-adjusted z-score
UGGGAAUGGUAGAAACAAATT against PPIL1 | 0.166 (inactive)
ACAUCAUGAGGAAUGCUAUTT against UCP3 | 1.23 (active)
GGAUGAUUAUGCUAAUCUATT against GGPS1 | -0.372 (inactive)
GGAUCAUGACCUAUGCUAATT against AKAP3 | 0.0138 (inactive)
UCAGUGCCCUUGUAUCAAATT against CYP4F2 | -0.387 (inactive)
CCAUCGUACCUGUUACCAATT against KRIT1 | -0.447 (inactive)
CAGUCGACCAGUACAUCAATT against PMS1 | 0.0538 (inactive)
CAGUGCUACUUGGAAUGUUTT against RHOJ | -0.304 (inactive)
GGAUACUCUUCCUAUUCAATT against OMA1 | 0 (inactive)
GCAUGAACGCGGUCAUGAUTT against RAB40C | -0.161 (inactive)
AUAUCAGGCUGGUUUACAATT against PLA2G15 | 0 (inactive)
GGACUUAAGCGACAACGCATT against RANGAP1 | -0.0379 (inactive)
GGAACAGCGCAGUACGUUUTT against PDPK1 | 0.0807 (inactive)
CGGGUAUUGUGGGACUGAATT against USP39 | 0.821 (inactive)
CACUUACGGUGUGAAAGGATT against SOX5 | 0.123 (inactive)
GAAGGAUUAGAAACCGCAATT against RNF144 | 0.0938 (inactive)
GGACAGUAGUGUGCAACGATT against LRIT1 | -0.611 (inactive)
GGCUCUCAGAUUGUUGACATT against GABARAPL2 | 0.528 (inactive)
GGCUAAGAAUGACCAUUAUTT against NPR2 | 0.0712 (inactive)
CGUGAUUGACUAUGAGGAATT against GRM6 | -0.0544 (inactive)
GGAGAUGCACAACAUCUUATT against PIP4K2B | 0.17 (inactive)
GAUUCUUUUGAAAAAGUGATT against ZNF675 | -0.343 (inactive)

Sequence | median seed-adjusted z-score
GGGCACGGGUGAUAUGAAUTT against CTDP1 | -2.29 (active)
CGAGUACUGUCUCAAGGUATT against TTC9B | -0.272 (inactive)
GGAGUAACUGAGAUAGAAATT against AGPAT3 | 0 (inactive)
GCUGCUCCCGGAAAUGCAATT against ISOC2 | -0.599 (inactive)
GCUAUACGGUUGACAACGATT against ISLR | 0.00807 (inactive)
GCACUACUCCGAGAAGUUATT against NEK6 | -0.674 (inactive)
GCACAACACUCGCUCCAAUTT against GLT8D1 | 1.22 (active)
GGAGAUACUCCGAACCUCATT against TEX13A | -1.22 (active)
AGUAUACGCUGCCCUCAUATT against RNASE3 | 0.588 (inactive)
GCAAAACAGCGGCAGAACATT against ATP8B2 | -0.268 (inactive)
GGCUGAUUACGUUCGGGAATT against MYL2 | -0.0369 (inactive)
CUUCAGUGCUGAUCAGGUATT against NDUFA2 | -0.694 (inactive)
CAGAUGUCAUGAAUCAAGATT against RPUSD2 | -0.215 (inactive)
GAAUCUAUGAGCUUCGAAATT against PSMB5 | -1.37 (active)
GGGAUCUAGUGAAUAAACUTT against EIF2B4 | 0 (inactive)
GCGGCAAUCUUGGGAGUAATT against TMPRSS11B | -0.545 (inactive)
GAGCGAGUUUUACCUGAUATT against ABCA10 | -0.104 (inactive)
CCCUGGACGCUGAUGAGUUTT against CAPS | -1.25 (active)
GCACUCAUGUCAUACUGAATT against LIPA | 0.535 (inactive)
CAAUCGUCCAAUGAUCUUATT against PCDHB1 | 0.342 (inactive)
